Results as given in ChEMBL document CHEMBL4513216, “Probing the Open Global Health Chemical Diversity Library for Multistage-Active Starting Points for Next-Generation Antimalarials” (ACS Infect Dis, 2020).
Out of some 69,000 compounds screened, about 8,600 (12%) showed an effect of 50% or more. The entries come from a sample that favours strong results as a whole.

System: Plasmodium berghei
Experiment: Screen against P. berghei liver stage (PbLuc), transformed with Luciferase, at 10uM
Type: functional, HepG2
Conditions: tested at 10 uM

SMILES | INHIBITION [%]
Cc1ccc(CN2CCC3(CC2)CN(c2cnn(C)c2)C(=O)CO3)o1 | -2.17
CN1CCCc2cc(CNC(=O)c3ccc(-n4cnnc4)cc3)ccc21 | 37.4
Cc1cnc(N2CCC3(CCN(Cc4csc(C)n4)C3=O)C2)nc1 (centres undefined) | 34
Cc1ccc(CN2Cc3nnn(C)c3C(COCC3CC3)C2)s1 (centres undefined) | 71.8
O=C(c1cc(C2CC2)n[nH]1)N1C[C@H]2CC[C@](O)(c3ccccc3F)[C@H]2C1 | -16.56
COCC(=O)N1CCC(Cc2nccnc2-c2c(C)n[nH]c2C)C1 (centres undefined) | 17.4
Cc1nn(C)c(C)c1CCC(=O)N(C)Cc1ccc(C#N)cc1 | -12.5
CN(CC(=O)NCC(F)(F)F)C(=O)c1ccc(=O)[nH]c1 | -10.8
Cc1nc(CN2CCc3nn(C)c(=O)cc3C2)oc1C | -3.7
CC(=O)N1CCC(Cc2cnc(-c3c(C)nn(C)c3C)cn2)C1 (centres undefined) | 33.5
COc1ccc(Cc2cccc(C3CCN(C)CC3)n2)cc1 | 43.8
N#Cc1ccc(CN2CCN(Cc3ccncc3Cl)CC2=O)cc1 | 25.7
CC(C)Cc1cc(-c2cc(-c3ccc[nH]3)nc(N)c2C#N)n[nH]1 | 48.8
CN(Cc1nnc(C2CC2)n1C)C1CCN(CCc2cnn(C)c2)C1 (centres undefined) | 7.08
COc1nc2c(cc1C(=O)N1CCCCC1c1ccccn1)CCC2 (centres undefined) | -34.4
c1cncc(CN2CCC(c3ccc4c(c3)OCO4)CC2)c1 | 6.4
Cc1noc([C@@H]2C[C@H](NC(=O)NC3CCCCC3)CN2C)n1 | 22.2
CCc1nc(NC2CCCN(C(=O)C3CC3)C2)c2cnn(C)c2n1 (centres undefined) | 16
COC1COC2(CCN(C(=O)c3cnc(C)cn3)CC2)C1 (centres undefined) | -21.7
Cc1cc(C)n(CC(C)CNC(=O)NCc2c(C)cc(C)[nH]c2=O)n1 (centres undefined) | 42.3
COCc1ncn2c1CN(C(=O)c1ccco1)CC2 | 4.57
CN(C)C(=O)c1ccc(NCCNc2ccc3ccccc3n2)nc1 | 8.13
COCCN1CCC2(CC1)CC(COC)N(c1ncccn1)C2 (centres undefined) | 23.5

SMILES | INHIBITION [%]
CN(Cc1ccc2c(c1)OCO2)C(=O)Cn1cccnc1=O | 44.1
Cc1cnc(N2CC[C@@H]3O[C@H](COCc4ccccn4)CC[C@@H]32)nc1 | 5.44
FC(F)(F)c1ccnc(N2CCCN(Cc3ccccn3)CC2)n1 | -1.7
Cc1nsc(NC(=O)N2CCCCC2CCO)n1 (centres undefined) | 66.5
CC(C)N1CCOC(CC(=O)N2CCCN(c3ccc(F)cc3)CC2)C1 (centres undefined) | 22.1
CC(C)CN1CC(c2nc(-c3ccsc3)c[nH]2)CC1=O (centres undefined) | 53.3
NC(=O)c1cn[nH]c1NC(=O)c1ccc2c(c1)OCO2 | -16.4
CS(=O)(=O)NCC(Cc1cccc(F)c1)N1CCNC1=O (centres undefined) | 15.7
CCn1c(C)cc(C(=O)N2CCCC(n3ccnc3C)C2)c1C (centres undefined) | -11.3
CNC(=O)C1Cc2ccccc2CN1C(=O)CC(C)C (centres undefined) | -47
Cc1occc1C(=O)N1CCC2(CCC(C(=O)NCC3CC3)O2)CC1 (centres undefined) | -5.94
Cc1nccn1-c1cc(CNC(=O)CC2CCCO2)ccn1 (centres undefined) | 30.6
O=C(c1ccc2c(c1)[nH]c(=O)n2C1CCCC1)N1CCSCC1 | -6.72
COc1ccc(OC)c(NC(=O)CSc2ccc3nncn3n2)c1 | 7.25
Cc1csc(N2CCCN(CCC(=O)NC(N)=O)CC2)n1 | 9.54
CC(C)c1noc(CCC(=O)Nc2cc(C(F)(F)F)c[nH]c2=O)n1 | 41.5
CC(C)c1nc(CN(C)C2CCN(Cc3nnc(C4CC4)o3)C2)no1 (centres undefined) | -25.9
CC(C)C[C@H](N)COc1cccc(F)c1Oc1ccc(Cl)cc1 | 87.9
Cc1cccc(C(=O)N2CCN(C)CC2)c1NC(=O)c1ccncc1 | 52.6
Nc1nc(CN2CCOC(Cn3cccn3)C2)nc2ccccc12 (centres undefined) | 1.75
Cc1csc(C(=O)N2CC(S(=O)(=O)C3CCCCC3)C2)c1 | 75.2
O=C(Nc1ccc2c(c1)C(=O)NC2=O)c1ccc(Cl)s1 | -93.6
Cc1ccc(-c2cc(C3=NC(=CN4CCN(C)CC4)NO3)[nH]n2)s1 | 39.6

SMILES | INHIBITION [%]
O=C(CCOCc1ccccc1)NS(=O)(=O)N1CCOc2ccccc21 | -13.6
Cc1csc(Nc2cc(C3CN(c4ccncn4)C3)nc(C)n2)n1 | 68.4
Cc1csc(C(=O)N2CC[C@H](Oc3cccnc3C)[C@@H](O)CC2)c1 | 57.5
O=C(CCCn1cccn1)N1C[C@@H](O)[C@H](Oc2cccc(F)c2)C1 | 32.8
CC1CCN(CC(O)CNc2ccccn2)CC1 (centres undefined) | 1.62
CCCn1ccnc1CN1CCCC(CC)(CO)C1 (centres undefined) | 0.348
CN1CCC(c2n[nH]c(=O)n2-c2cccc(Cl)c2)CC1 | 14.1
COCCN1CCC(c2cncc(-c3ccccc3C)n2)CC1 | 46
O=C(c1ccc2c(c1)COC2)N1CCN(CCO)CC1 | 21.5
c1ccc(-c2cccc(-c3ccn(CCN4CCCCC4)n3)c2)nc1 | 48.4
CC(C)(C)c1nc(CN2CCCC(Cn3cncn3)C2)cs1 (centres undefined) | 61.7
CC(C)C[C@@H](CO)n1cc(-c2cncnc2)nn1 | 28.4
CCS(=O)(=O)N1CCc2c(cccc2NC(=O)NCCO)C1 | 50.8
COCCN1CCC(C(=O)N(C)Cc2c[nH]c3ccc(C)cc23)C1 (centres undefined) | 39.9
CCCC(O)CN1CCC(=O)N(Cc2ccccc2)Cc2ccccc21 (centres undefined) | -30
CCS(=O)(=O)N1C[C@@H](c2nnc(C)o2)C[C@H]2OCC[C@H]21 | 18.7
Cc1noc(C)c1C(=O)N1C[C@@H]2C[C@@H](c3ccncn3)O[C@@H]2C1 | -10.9
Cc1ccc(N2CC[C@@H]3[C@@H]2CCN3C(=O)Cc2ccccc2)nn1 | 69.3
O=C1CSC(c2ccc(F)c(Cl)c2)c2c(n(C3CCOCC3)[nH]c2=O)N1 (centres undefined) | 72.8
CC(C)N(C)Cc1cncc2c1CCN(C1CCOCC1)C2 | 25.6
CN1CCC(Cc2cncc(-c3ccccc3C(=O)O)n2)C1 (centres undefined) | 56
CNC(=O)c1cnn2c(C3CCCN3C)ccnc12 (centres undefined) | -6.73
O=C(C1CCOC1)N1C[C@H]2CN(Cc3ccccn3)C[C@H]2C1 (some centres undefined) | 33.5
